Only some compounds are listed: those with a hit (about 12% of all), similar ones and a draw of the others.
G9a block = qHTS Assay for Inhibitors of Histone Lysine Methyltransferase G9a; Potency, µM (doses to about 102 µM), for inactives: at the top dose activity, negative = inhibition, usual class: inhibitors; 350,000 compounds, 8.8% hits; Histone-lysine N-methyltransferase EHMT2 (Homo sapiens), Q96KQ7; AID 504332, 2011; G9a H3K9 monomethylation, AlphaScreen, 2 h; also: potency is read from the fitted curve at half-maximal effect; % is scaled to controls: 0 for no effect and ±100 for the full control effect; nearly all actives have a fitted effect of over 75% in size
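G9a (20 nM) preincubated 15 min RT with compounds, then 500 nM biotinylated H3K9 peptide and 20 uM SAM added; 2 h RT reaction. Monomethyl-H3K9 product detected by AlphaScreen with anti-H3K9me1 antibody, streptavidin donor and anti-rabbit IgG acceptor beads.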
PLK1 PBD block = qHTS for Inhibitors of PLK1-PDB (polo-like kinase 1 - polo-box domain): Primary Screen; Plk1 PBD binding of FITC phosphopeptide, fluorescence polarization; AID 720504, 2013; Potency, µM, without a hit: max response, negative = inhibition, most hits filed as inhibitors; 360,000 compounds, 2.8% hits; Serine/threonine-protein kinase PLK1 (Homo sapiens), P53350; also: potency is read from the fitted curve at half-maximal effect; series mostly up to about 57 µM; % is scaled to controls: 0 for no effect and ±100 for the full control effect; nearly all actives have a fitted effect of over 65% in size
PI5P4K alpha inh = qHTS for Inhibitors of phosphatidylinositol 5-phosphate 4-kinase (PI5P4K); Phosphatidylinositol 5-phosphate 4-kinase type-2 alpha (Homo sapiens), P48426; PI5P4Kalpha enzyme, ADP-Glo luminescence, 60 min; stronger effect = lower value; max response, %; 330,000 compounds, 1.2% hits; active = max response of -50% or lower; inconclusive = between -30% and -50%; inactive = -30% or higher; also: value at the top dose of about 77 µM; % is scaled to controls: 0 for no effect and ±100 for the full control effect
Target sequence (P48426 whole entry, looked up): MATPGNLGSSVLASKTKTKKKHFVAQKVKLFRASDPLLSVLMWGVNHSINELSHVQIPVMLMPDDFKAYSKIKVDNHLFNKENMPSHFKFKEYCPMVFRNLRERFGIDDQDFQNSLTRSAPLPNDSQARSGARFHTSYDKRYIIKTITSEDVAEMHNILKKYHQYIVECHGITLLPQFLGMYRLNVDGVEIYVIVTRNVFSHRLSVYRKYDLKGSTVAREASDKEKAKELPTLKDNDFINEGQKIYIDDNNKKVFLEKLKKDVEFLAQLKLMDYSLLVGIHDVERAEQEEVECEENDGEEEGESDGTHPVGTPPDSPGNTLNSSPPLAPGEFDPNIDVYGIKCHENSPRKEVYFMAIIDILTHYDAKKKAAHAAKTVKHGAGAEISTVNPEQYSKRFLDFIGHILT
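Controls without substrate or without enzyme flank wells where PI5P4Kalpha converts substrate using 5 microM ATP (final). Incubation lasts 60 minutes at room temperature; ADP formed is read by ADP-Glo luminescence.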
BAZ2B block = qHTS Assay for Inhibitors of BAZ2B. Bromodomain adjacent to zinc finger domain protein 2B (Homo sapiens), Q9UIF8. 360,000 compounds, 4.4% hits. AlphaScreen BAZ2B-H3K14Ac peptide displacement. Potency, µM (top dose mostly 114 µM), for the others: at the top dose activity change, negative = inhibition, usual class: inhibitors; also: potency is read from the fitted curve at half-maximal effect; % is scaled to controls: 0 for no effect and ±100 for the full control effect; nearly all actives have a fitted effect of over 60% in size
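Multi-concentration screen (max 110 uM) measuring displacement of acetylated histone H3 peptide from BAZ2B by AlphaScreen, using 50 nM protein, 50 nM peptide and 10 ug/mL streptavidin donor plus Ni-chelate acceptor beads.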
HP1b binding inh = HTS for Inhibitors of HP1-beta Chromodomain Interactions with Methylated Histone Tails | 390,000 compounds, 0.56% hits | AID 540317, 2011 | Potency, µM (series often up to 114 µM), inactives show top-dose activity change, negative = inhibition, actives largely listed as inhibitors | AlphaScreen HP1-beta / biotin-H3K9me3 peptide binding | Chromobox protein homolog 1 (Homo sapiens), P83916; also: potency is read from the fitted curve at half-maximal effect; nearly all actives have a fitted effect of over 70% in size
Target sequence (P83916 whole entry, looked up): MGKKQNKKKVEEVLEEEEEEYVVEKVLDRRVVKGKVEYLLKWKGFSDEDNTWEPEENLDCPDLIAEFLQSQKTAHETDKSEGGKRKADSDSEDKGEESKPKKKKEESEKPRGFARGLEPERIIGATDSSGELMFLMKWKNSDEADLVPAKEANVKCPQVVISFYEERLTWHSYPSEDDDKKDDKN
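AlphaScreen: HP1-beta (50 nM) preformed 30 min with biotin-H3(1-18)K9me3 peptide (50 nM) in PBS pH 7.4, 0.01% Tween-20. Compound added for 30 min at RT, then streptavidin donor/nickel chelate acceptor beads (10 ug/mL) for 30 min.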
JMJD2A Tudor inh = qHTS Assay for Inhibitors of JMJD2A-Tudor Domain; 390,000 compounds, 4.4% hits; Lysine-specific demethylase 4A (Homo sapiens), O75164; Potency, µM (top dose mostly 114 µM), for the others: at the highest dose activity change, negative = inhibition, actives largely listed as inhibitors; AlphaScreen JMJD2A-Tudor / H3K4me3 peptide binding; also: potency is read from the fitted curve at half-maximal effect; % is scaled to controls: 0 for no effect and ±100 for the full control effect; nearly all actives have a fitted effect of over 50% in size
Active calls of the source: *; ? = inconclusive; · = no result shown; [ ] = remark or other dose. Unless noted, calls follow the shape of the dose curve; as a rule, active = well fitted curve in the direction sought with a large enough effect; inconclusive = small, poorly fitted or top-dose-only effect, or another doubt; inactive = no such curve, though single readings can be large; an effect the other way counts as inactive or inconclusive.

SMILES	G9a block	PLK1 PBD block	PI5P4K alpha inh	BAZ2B block	HP1b binding inh	JMJD2A Tudor inh
COc1cccc(C2CC(c3ccccc3Cl)n3nc(N)nc3N2)c1 (stereo not drawn)	19%[59 µM]	-1%	·	-14%	44%	-31%
O=c1nc(N2CCCC2)nc(Nc2ccccc2)[nH]1	-7%[12.7 µM]	1%	-4	3%	6%	-25%
CCN1C(=O)/C(=C2/C(=O)N3c4c(cc(OC(C)=O)cc42)C(C)=CC3(C)C)SC1=S	2.8µM*	-2%	5	2µM*	?	?
Cc1cccc(NC(=O)c2ccc(N3CCCCC3)c([N+](=O)[O-])c2)n1	?	-5%	-1	11µM*	?	?
CCOC(=O)c1c(C)[nH]c(N=Nc2cccc(C)c2)c1C	?	-14%	·	25µM*	?	25µM*
COC1=C(Nc2ccc(OC)cc2)C(=O)c2ccccc2C1=O	10µM*	6%	-12	8.9µM*	22µM*	20µM*
O=C(O)c1cc([N+](=O)[O-])ccc1NCc1ccccc1Cl	?	24µM*	-1	-8%	-22%	-31%
C[C@@H]1CN([C@@H](C)CO)C(=O)CCCn2nncc2CO[C@H]1CN(C)C(=O)Nc1ccc2c(c1)OCO2	·	7%	2	·	·	·
CCCOCc1cc(CN2CCN(c3cccc(Cl)c3)CC2)c(O)c2ncccc12	-21%[59 µM]	·	·	32µM*	10%	13µM*
CCOP(=O)(OCC)C(C)(C)NC(=O)c1cc([N+](=O)[O-])cc([N+](=O)[O-])c1	10%	-8%	·	6%	62%	-6%
Nc1[nH]c(=O)nc(Nc2ccccc2)c1N=O	·	-2%	-16	·	34%	35µM*
NC(=O)c1cc(-c2ccccc2)nc(N2CCOCC2)n1	21%[59 µM]	-1%	-2	-2%	32%	11%
CCOC(=O)C1=C(C)N(c2ccc(C)cc2)C(=O)/C1=C\c1cccs1	·	2%	3	10µM*	?	13µM*
CC(C)CCNC(=O)C(=O)Nc1c2c(nn1-c1ccc(Cl)cc1)CSC2	28%[59 µM]	·	·	0%	28%	-6%
O=c1c2c(nc3c(-c4ccc(Cl)cc4)c[nH]n13)CCC2	56µM*	?	-16	-1%	?	-5%[11.4 µM]
CCOC(=O)C1CCN(Cc2ccc(OC)c(C)c2OC)CC1	?	-9%	-1	50µM*	?	1.1µM*
O=C(Nc1ccc(Oc2ccccc2)cc1)c1csc(COCCO)n1	·	3%	8	·	·	·
COc1ccc(CNc2ncnc3ccc(-c4cccc(C#N)c4)cc23)c(OC)c1	11%[0.501 µM]	·	·	·	·	·
O=C(OCC(=O)N1N=C(c2ccc(Cl)cc2)CC1c1ccco1)c1ccccc1O (stereo not drawn)	18µM*	3%	-4	-2%	56%	-20%
C#CCOCCOCCOCCNc1nc(N2CCN(C(=O)[C@H]([C@@H](C)O)n3cc(CCCCN)nn3)CC2)nc(N2CCN(C(=O)[C@H]([C@@H](C)CC)n3cc(CCCCN)nn3)CC2)n1	1%[2.33 µM]	4%	4	-31%	39%	-14%
COc1ccc(N2C(=O)[C@@H]3[C@H](C2=O)[C@H](C(C)=O)N2c4ccccc4C=C[C@@H]32)cc1	8.9µM*	-7%	-12	?	-4%	-7%
COc1ccccc1N(C)S(=O)(=O)c1ccc(Cl)c(C(=O)NCc2ccco2)c1	·	-11%	-11	·	-15%	?
Cc1onc(-c2c(Cl)cccc2Cl)c1C(=O)Nc1nccs1	10%	-16%	5	2%	17%	-6%
COc1ccc(N(CC(=O)NCc2ccco2)S(=O)(=O)c2ccc(C)cc2)cc1OC	20%	-13%	-6	4%	13%	-19%
Cc1cc(C)c(C#N)c(Cl)n1	-1%[59 µM]	-2%	14	1%	15%	1%
SMILES	G9a block	PLK1 PBD block	PI5P4K alpha inh	BAZ2B block	HP1b binding inh	JMJD2A Tudor inh
O=S1(=O)NCC23CCC(CC21)O3 (stereo not drawn)	·	·	·	·	14%	-5%
NNc1nc2sc3c(c2c(=O)n1-c1ccccc1)CCCC3	50µM*	-5%	-3	-6%	6%	-27%
COc1ccc(-n2c(C)cc(C(=O)Cn3c(NCCO)nc4ccccc43)c2C)cc1	50µM*	-1%	1	50µM*	?	?
COc1ccc(C(=O)N2CCC3(CCCN(c4cccc(-c5ccccc5)c4)C3)CC2)cc1	4%[12.7 µM]	·	·	·	·	·
S=c1[nH]nc(COc2ccccc2)n1/N=C/c1ccco1	-116%	0%	-4	?	-14%	18µM*
CCOc1cc(C2CC(=O)NC3=C2C(=O)C(C(=O)OC)C(C)C3)cc(Br)c1O (stereo not drawn)	45µM*	-13%	3	-7%	18%	-15%
O=C(CC1C(=O)NCCN1Cc1ccc(F)cc1Cl)NC1CCCCCCC1 (stereo not drawn)	45µM*	-13%	-13	-19%	21%	-9%
O=C(NCc1ccco1)c1cccc(-c2ccc3nccn3c2)c1	·	-15%	-1	·	·	·
COc1ccc(C(OCC(O)CNC(C)c2ccccc2)c2ccc(OC)cc2)cc1 (stereo not drawn)	-4%	-1%	5	-22%	-15%	-29%
O=C(COC(=O)c1cnccn1)c1ccc([N+](=O)[O-])cc1	25µM*	-15%	-6	?	5%	-15%
O=C(Oc1ccc(-c2nnco2)cc1)C1CCN(C(=O)c2ccc(F)cc2)CC1	·	-8%	0	-7%	21%	-16%
Nc1c(C(=O)Nc2ccccc2)sc2nc3c(c(-c4ccco4)c12)CCCC3	81%[59 µM]	-12%	-3	10%	69%	9%
Nn1c(Cc2ccccc2)nnc1Cc1ccccc1	·	1%	0	·	10%[57 µM]	0%
CCN1CCN(C(=O)c2ccc(-c3nc4ccccc4s3)s2)CC1	-43%	-12%	-14	1%	13%	-12%
CCOc1ccc(C=NNc2ccc(S(=O)(=O)Nc3ccccc3C(=O)O)cc2[N+](=O)[O-])cc1	·	19µM*	?	·	40µM*	22µM*
COC(=O)/C=C/COc1ccccc1[N+](=O)[O-]	-33%	3.4µM*	-67*	-11%	?	?
